Results with a measured potency or affinity are listed apart. Inconclusive results are not listed. Active and inactive are the calls of the source. Unless noted, the rule behind the calls is not given here.
Key:
[1] = RMG-1 ovarian cancer cell viability loss – cherry-pick, dose response (AID 687029;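 active = signal drop whose fitted half-maximal concentration is at most twice the top valid dose, in every test run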;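 note: cells exposed to compound for 96 hours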)
[2] = IOSE-T80 viability loss, PAX8-independent line – cell-based, cherry-pick, selectivity assay for PAX8 inhibitor project, dose response (AID 687032;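 active = fitted half-maximal concentration for viability loss no higher than twice the top valid dose, in every repeat run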;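 note: cells exposed to compound for 96 h before reading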)
[3] = CMV-driven luciferase expression suppression in HEK293 – cell-based, luminescence, dry powder, counter-screen for Pax8 inhibitor project, dose response (AID 743020;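 active = signal-lowering compounds whose fitted half-maximal concentration is at or below twice the top tested dose in every run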;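 note: HEK293 cells stably expressing the CMV luciferase reporter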)
[4] = general cell-killing toxicity readout – plate reader, dry powder samples, cytotoxicity control for PAX8 inhibitor project, dose response (AID 743021)
[5] = IGROV1 cell killing – plate reader, dry powder samples, PAX8 inhibitor project, dose response (AID 743043);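 note: more negative means fewer viable cells or more cytotoxicity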
[6] = toxicity toward immortalized ovarian surface epithelium – cell-based, plate reader, dry powder samples, cytotoxicity control for PAX8 inhibitor project, dose response (AID 743045);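 note: more negative values mean more cell killing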
[7] = A2780 cell killing – plate reader, dry powder samples, cytotoxicity control, dose response (AID 743046)
[8] = OVCAR8 cell viability loss – plate reader, dry powder samples, PAX8 project, dose response (AID 743197)

Measured: outcome

COc1cccc(S(=O)(=O)N2CCCCN3[C@@H](CO)[C@@H](c4ccc(C#CCC(C)C)cc4)[C@@H]3C2)c1
inactive: all assays above

C[C@H]1CN([C@@H](C)CO)C(=O)Cc2cc(NC(=O)NC3CCCCC3)ccc2O[C@H]1CN(C)Cc1ccc(-c2ccccc2)cc1
not listed: [8]
inactive: all other assays above

C[C@@H]1CN([C@H](C)CO)C(=O)c2cc(NC(=O)Nc3ccc(F)cc3)ccc2O[C@@H](C)CCCCO[C@@H]1CN(C)Cc1ccc(Cl)c(Cl)c1
not listed: [8]
inactive: all other assays above

C[C@@H]1CCCCO[C@@H](CN(C)S(=O)(=O)c2ccc(F)cc2)[C@H](C)CN([C@H](C)CO)C(=O)c2cc(NS(=O)(=O)c3ccc(Cl)cc3)ccc2O1
not listed: [8]
inactive: all other assays above

COc1ccccc1C#Cc1ccc2c(c1)O[C@@H](CN(C)Cc1cncnc1)[C@H](C)CN([C@H](C)CO)S2(=O)=O
not listed: [8]
inactive: all other assays above

C[C@@H]1CCCCO[C@@H](CN(C)C(=O)Nc2ccc(C(F)(F)F)cc2)[C@H](C)CN([C@H](C)CO)C(=O)c2cc(NS(=O)(=O)c3ccc(F)cc3)ccc2O1
not listed: [8]
inactive: all other assays above

Cc1ccc(S(=O)(=O)Nc2ccc3c(c2)C(=O)N([C@H](C)CO)C[C@@H](C)[C@H](CN(C)Cc2ccc(Cl)c(Cl)c2)OCCCC[C@H](C)O3)cc1
not listed: [8]
inactive: all other assays above

C[C@@H]1CN([C@H](C)CO)C(=O)c2cc(NC(=O)Nc3ccc(C(F)(F)F)cc3)ccc2O[C@@H](C)CCCCO[C@H]1CN(C)S(=O)(=O)c1ccc(Cl)cc1
not listed: [8]
inactive: all other assays above

COc1ccc(CN(C)C[C@@H]2OCCCC[C@H](C)Oc3ccc(NC(=O)Nc4ccc(C(F)(F)F)cc4)cc3C(=O)N([C@H](C)CO)C[C@@H]2C)cc1
inactive: all assays above

COc1ccccc1C(=O)Nc1ccc2c(c1)C(=O)N(C)[C@@H]1CC[C@@H](CC(=O)NCc3ccc(Cl)c(Cl)c3)O[C@H]1CO2
not listed: [8]
inactive: all other assays above

C[C@@H]1CN([C@H](C)CO)C(=O)c2cc(NC(=O)Nc3ccc(C(F)(F)F)cc3)ccc2O[C@@H](C)CCCCO[C@H]1CN(C)S(=O)(=O)c1ccccc1
inactive: all assays above

C[C@@H]1CN([C@H](C)CO)C(=O)c2cc(NC(=O)Nc3ccc(F)cc3)ccc2O[C@@H](C)CCCCO[C@H]1CN(C)C(=O)Nc1ccc(C(F)(F)F)cc1
not listed: [8]
inactive: all other assays above

C[C@@H]1CN([C@H](C)CO)S(=O)(=O)c2ccc(C#CC3CCCC3)cc2O[C@H]1CN(C)Cc1cccnc1
not listed: [8]
inactive: all other assays above

C[C@H](CO)N1C[C@H](C)[C@H](CN(C)Cc2ccc(C(F)(F)F)cc2)OCCCC[C@H](C)Oc2ccc(NC(=O)NC3CCCCC3)cc2C1=O
not listed: [8]
inactive: all other assays above

C[C@@H]1CN([C@H](C)CO)C(=O)c2cc(NS(=O)(=O)c3ccccc3)ccc2O[C@@H](C)CCCCO[C@@H]1CN(C)CC1CCCCC1
not listed: [8]
inactive: all other assays above

CC(C)NC(=O)N(C)C[C@H]1OCCCC[C@@H](C)Oc2ccc(NC(=O)Nc3ccc(C(F)(F)F)cc3)cc2C(=O)N([C@@H](C)CO)C[C@H]1C
not listed: [8]
inactive: all other assays above

COc1ccc(S(=O)(=O)Nc2ccc3c(c2)CC(=O)N([C@@H](C)CO)C[C@@H](C)[C@H](CN(C)Cc2ccc(C(F)(F)F)cc2)O3)cc1
not listed: [8]
inactive: all other assays above

C[C@H]1CN([C@@H](C)CO)C(=O)Cc2cc(NC(=O)Nc3ccc(F)cc3)ccc2O[C@H]1CN(C)Cc1ccc(Cl)c(Cl)c1
inactive: all assays above

C[C@@H]1CCCCO[C@H](CN(C)Cc2ccccc2)[C@@H](C)CN([C@@H](C)CO)C(=O)c2cc(NC(=O)Nc3ccc(C(F)(F)F)cc3)ccc2O1
not listed: [8]
inactive: all other assays above

C[C@H](CO)N1C[C@H](C)[C@@H](CN(C)S(=O)(=O)c2cccc(F)c2)OCc2ccccc2-c2c(n(C)c3ccccc23)C1=O
not listed: [8]
inactive: all other assays above

O=C(Nc1ccc(F)cc1)N1CC(=O)N2[C@@H](CO)[C@@H](c3ccc(C#Cc4ccc(F)cc4)cc3)[C@@H]2C1
not listed: [8]
inactive: all other assays above

C[C@@H]1CN([C@H](C)CO)C(=O)c2cc(NS(=O)(=O)c3cccs3)ccc2O[C@@H](C)CCCCO[C@@H]1CN(C)Cc1ccc(C(F)(F)F)cc1
inactive: all assays above

O=C(Nc1ccc(C(F)(F)F)cc1)Nc1ccc2c(c1)[C@H]1C[C@@H](CC(=O)N3CCc4ccccc4C3)O[C@@H](CO)[C@H]1O2
not listed: [8]
inactive: all other assays above

O=C(Nc1ccc(C(F)(F)F)cc1)Nc1ccc2c(c1)[C@@H]1C[C@H](CC(=O)N3CCc4ccccc4C3)O[C@H](CO)[C@@H]1O2
not listed: [8]
inactive: all other assays above

CC(C)CC#Cc1ccc2c(c1)O[C@H](CN(C)S(=O)(=O)c1ccc(F)cc1)[C@@H](C)CN([C@@H](C)CO)S2(=O)=O
not listed: [8]
inactive: all other assays above

C[C@H]1CCCCO[C@H](CN(C)Cc2ccc(C(F)(F)F)cc2)[C@@H](C)CN([C@@H](C)CO)C(=O)c2cc(NS(=O)(=O)c3cccs3)ccc2O1
not listed: [8]
inactive: all other assays above

C[C@@H]1CCCCO[C@H](CN(C)Cc2ccc(C(F)(F)F)cc2)[C@H](C)CN([C@@H](C)CO)C(=O)c2cc(NS(=O)(=O)c3ccc(Cl)cc3)ccc2O1
not listed: [8]
inactive: all other assays above

C[C@@H]1CN([C@H](C)CO)C(=O)c2cc(NC(=O)Nc3ccc(C(F)(F)F)cc3)ccc2O[C@@H](C)CCCCO[C@H]1CN(C)C(=O)NC1CCCCC1
not listed: [8]
inactive: all other assays above

C[C@@H]1CCCCO[C@H](CN(C)C(=O)Nc2ccc(C(F)(F)F)cc2)[C@@H](C)CN([C@@H](C)CO)C(=O)c2cc(NC(=O)Nc3ccc(C(F)(F)F)cc3)ccc2O1
not listed: [8]
inactive: all other assays above

Cc1ccccc1-c1ccc2c(c1)O[C@H](CN(C)C(=O)Nc1ccc(C(F)(F)F)cc1)[C@@H](C)CN([C@H](C)CO)S2(=O)=O
not listed: [8]
inactive: all other assays above

C[C@H]1CN([C@@H](C)CO)S(=O)(=O)c2ccc(C#Cc3ccncc3)cc2O[C@H]1CN(C)C(=O)C1CCCCC1
not listed: [8]
inactive: all other assays above

COc1cccc(C#Cc2ccc3c(c2)O[C@@H](CN(C)C(=O)c2ccccn2)[C@H](C)CN([C@@H](C)CO)S3(=O)=O)c1
not listed: [8]
inactive: all other assays above

C[C@@H]1CCCCO[C@H](CN(C)Cc2ccc(C(F)(F)F)cc2)[C@H](C)CN([C@H](C)CO)C(=O)c2cc(NC(=O)c3ccccc3)ccc2O1
not listed: [8]
inactive: all other assays above

C[C@H](CO)N1C[C@H](C)[C@H](CN(C)Cc2ccc(C(F)(F)F)cc2)OCCCC[C@H](C)Oc2ccc(NS(=O)(=O)c3ccc(F)cc3)cc2C1=O
not listed: [8]
inactive: all other assays above

C[C@@H]1CN([C@H](C)CO)C(=O)c2cc(NC(=O)Nc3cccc4ccccc34)ccc2O[C@@H]1CN(C)C(=O)Nc1cccc2ccccc12
not listed: [8]
inactive: all other assays above

COCC(=O)N1CCCCN2[C@H](C1)[C@@H](c1ccc(-c3ccc(C)cc3)cc1)[C@@H]2CO
inactive: all assays above

Source: PubChem BioAssay
